The panel holds about 79,000 compounds, 15% with a hit somewhere; the sample as a whole holds those more often. A number with no mark means an inactive call. Active and inactive are the calls of the source. Rule as the data show it: active = growth inhibition above about 70%; inactive = the rest.
Legend:
[1] = NCI Yeast Anticancer Drug Screen. Data for the rad50 strain (AID 155);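 also: 0% = growth of vehicle-only cultures of the same strain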; details: S. cerevisiae rad50 strain growth inhibition, active compounds read high
Outline: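 Cells are treated with compound, grown, and their growth is then scored against vehicle-only cultures of the same repair-deficient yeast strain.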

[2] = NCI Yeast Anticancer Drug Screen. Data for the mec2-1 strain (AID 157); details: S. cerevisiae mec2-1 strain, active compounds read high
Outline: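 Yeast mec2-1 mutant treated with compound. Readout: growth inhibition vs vehicle controls.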

[3] = NCI Yeast Anticancer Drug Screen. Data for the sgs1 mgt1 strain (AID 161);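 also: 0% = growth of cultures given vehicle only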; details: S. cerevisiae sgs1 mgt1 strain, active compounds read high
Outline: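 Inhibition of yeast growth, normalised to vehicle-treated controls, is reported for a strain bearing genetic alterations in DNA damage repair.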

[4] = NCI Yeast Anticancer Drug Screen. Data for the cln2 rad14 strain (AID 165);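 also: 0% = growth equal to vehicle treated cultures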; details: S. cerevisiae cln2 rad14 strain, active compounds read high
Outline: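 cln2 rad14 yeast strain; compound exposure; growth inhibition read vs vehicle controls.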

[5] = NCI Yeast Anticancer Drug Screen. Data for the bub3 strain (AID 167); details: S. cerevisiae bub3 mutant strain, active compounds read high
Outline: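 Part of a panel of yeast mutants defective in DNA damage repair or cell cycle regulation. Each strain is grown with compound, and inhibition is calculated relative to solvent-treated cultures.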

[6] = NCI Yeast Anticancer Drug Screen. Data for the mlh1 rad18 strain (AID 175); details: S. cerevisiae mlh1 rad18 strain growth inhibition, active compounds read high
Outline: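 Yeast w/ defined DNA-repair lesions; compound exposure; growth vs vehicle controls → % inhibition.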

[7] = at 5.0 µM (retest, dose inferred, filed as 0.5)
[8] = at 50.0 µM (retest, dose inferred, filed as 5.0)

Compound | growth inhibition [1, 7] | growth inhibition [1, 8] | growth inhibition ([1]; at 50.0 µM) | growth inhibition [2, 7] | growth inhibition [2, 8] | growth inhibition ([2]; at 50.0 µM) | growth inhibition [3, 7] | growth inhibition [3, 8] | growth inhibition ([3]; at 50.0 µM) | growth inhibition [4, 7] | growth inhibition [4, 8] | growth inhibition ([4]; at 50.0 µM) | growth inhibition [5, 7] | growth inhibition [5, 8] | growth inhibition ([5]; at 50.0 µM) | growth inhibition [6, 7] | growth inhibition [6, 8] | growth inhibition ([6]; at 50.0 µM)
COc1ccc2c(c1OC)OCC2C (stereo not given) | 3% | 68% | 86.5% (active) | 0% | 38% | 71% (active) | 1% | 56% | 37.6% | -4% | 57% | 57.4% | 2% | 71% (active) | 87.1% (active) |  |  | 
O/N=C1\c2ccccc2-c2ccc(Cl)cc21 | 6% | 35% | 60.5% | -5% | 34% | 50.5% | 3% | 60% | 87.4% (active) | -4% | 27% | 41.4% | -4% | 28% | 74.3% (active) |  |  | 
CNCCN[C@@H]1c2cc3c(cc2[C@@H](c2cc(OC)c(O)c(OC)c2)[C@H]2C(=O)OC[C@@H]21)OCO3 | 96% (active) | 97% (active) | 78.8% (active) | 43% | 91% (active) | 65.3% | -24% | 75% (active) | 88.1% (active) | 3% | 42% | 82.4% (active) | -3% | 84% (active) | 87% (active) |  |  | 
CCN(CCCOc1ccccc1)CCN(CC)CCCOc1ccccc1 | 1% | 13% | 34.5% | 19% | 38% | 33.2% | 1% | 59% | 60.9% | 0% | 11% | 73.2% (active) | 2% | 14% | 42% | 15% | 44% | 35.6%
O=S(=O)(c1cc(Cl)ccc1Cl)N1CCc2ccccc2C1 | 14% | 3% | 16.1% | -28% | -13% | -25.6% | -1% | 12% | 25.6% | -1% | 15% | -11.4% | 18% | 12% | 5% |  |  | 
CC(C(=O)NN)C(O)C(C)(C)O (stereo not given) | 3% | -5% | 58.7% | -5% | -10% | 3.8% | 1% | 3% | -7.4% | 1% | -9% | -47.5% | -2% | 1% | -5.85% |  |  | 
CC1CCCC(C)C1=O (stereo not given) | 4% | 3% | 8.7% | -4% | 0% | -12.2% | -7% | 3% | -13.4% | 3% | 7% | 13.8% | 5% | 10% | 3% | 2% | 3% | -4.35%
N#C/C(=C/c1cc(I)cc(I)c1O)C(N)=O | 42% | 87% (active) | 79.8% (active) | 39% | 92% (active) | 58.6% | 69% | 97% (active) | 78.8% (active) | 41% | 90% (active) | 61.2% | 44% | 96% (active) | 80.2% (active) |  |  | 
O=[N+]([O-])C(=C1Nc2ccccc2N1)C(Cl)=C(Cl)Cl | 10% | 8% | -4.9% | 10% | 15% | 3.3% | 13% | 22% | 9.85% | 10% | 10% | -13.8% | 11% | 12% | -2.55% | 15% | 16% | 11%
CN1CCS(=O)(=O)C1=O | 3% | 87% (active) | 90.3% (active) | 2% | 93% (active) | 95.8% (active) | 1% | 75% (active) | 42.8% | 10% | 54% | 86.3% (active) | 5% | 94% (active) | 98% (active) | 1% | 63% | 93.2% (active)
O=C(O)C1(Cc2ccc3c(c2)CCC3)Cc2cc3c(cc2C1)CCC3 | 2% | 2% | 82.8% (active) | -7% | -7% | 86.1% (active) | -1% | -1% | 77.8% (active) | -1% | -1% | 82% (active) | -11% | -11% | 82.2% (active) | 14% | 14% | 80.1% (active)

From PubChem BioAssay (NCI)
